{"source": "the supplement of paper PMC6992640"}
{"test_system": "HCI01 (cells of a triple-negative basal-like breast cancer xenograft)", "assay": "cell viability of combination (% of vehicle); higher = less cytotoxic", "settings": "1 µM; 72 h; partner dose: 10 nM", "description": "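PDX cells were treated for 72 h with each drug at 1 µM plus carfilzomib (10 nM; 100 nM for WHIM2). Luciferase viability is expressed as percent of vehicle.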"}
{"molecule": "CCCCCCCCCCCCCCCC[N+](C)(C)C.[Br-]", "note": "[Cetrimonium Bromide (CTAB)] + CC(C)C[C@H](NC(=O)[C@H](CCc1ccccc1)NC(=O)CN1CCOCC1)C(=O)N[C@@H](Cc1ccccc1)C(=O)N[C@@H](CC(C)C)C(=O)[C@@]1(C)CO1 [Carfilzomib]", "cell viability of combination": 72.8}
{"molecule": "CCCCCCCCCCCC[N+](C)(C)CCOc1ccccc1.[Br-]", "note": "[Domiphen Bromide] + CC(C)C[C@H](NC(=O)[C@H](CCc1ccccc1)NC(=O)CN1CCOCC1)C(=O)N[C@@H](Cc1ccccc1)C(=O)N[C@@H](CC(C)C)C(=O)[C@@]1(C)CO1 [Carfilzomib]", "cell viability of combination": 71.1}
{"molecule": "Cc1cc(C(C#N)c2ccc(Cl)cc2)c(Cl)cc1NC(=O)c1cc(I)cc(I)c1O", "note": "(stereo not given) [Closantel] + CC(C)C[C@H](NC(=O)[C@H](CCc1ccccc1)NC(=O)CN1CCOCC1)C(=O)N[C@@H](Cc1ccccc1)C(=O)N[C@@H](CC(C)C)C(=O)[C@@]1(C)CO1 [Carfilzomib]", "cell viability of combination": 70.3}
{"molecule": "CCCCCCCCCCCCCCCC[n+]1ccccc1.[Cl-]", "note": "[Cetylpyridinium Chloride] + CC(C)C[C@H](NC(=O)[C@H](CCc1ccccc1)NC(=O)CN1CCOCC1)C(=O)N[C@@H](Cc1ccccc1)C(=O)N[C@@H](CC(C)C)C(=O)[C@@]1(C)CO1 [Carfilzomib]", "cell viability of combination": 77}
{"molecule": "Cc1cc(C(C#N)c2ccc(Cl)cc2)c(Cl)cc1NC(=O)c1cc(I)cc(I)c1[O-].[Na+]", "note": "(stereo not given) [Closantel Sodium] + CC(C)C[C@H](NC(=O)[C@H](CCc1ccccc1)NC(=O)CN1CCOCC1)C(=O)N[C@@H](Cc1ccccc1)C(=O)N[C@@H](CC(C)C)C(=O)[C@@]1(C)CO1 [Carfilzomib]", "cell viability of combination": 68.9}
